Here are results for 42 compounds from PubChem BioAssay AID651640 (Broad Institute, 2012).

The whole screen tested about 350,000 compounds, of which about 6,000 (1.7%) were called active. Roughly 5% stayed inconclusive and do not appear here. No stated cut-off is given here; in the data, active means CPE inhibition above about 20% (passing the limit was not always enough); inconclusive means no clear call, values can overlap the other calls; tested in BHK-21 cells. The list comes from a sample in which actives are over-represented; it also holds similar structures and randomly drawn compounds.

This test can be described thus: protection of cells from dengue 2 killing – plate reader, single concentration, primary screen (AID 651640).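 Further: 0% = median of neutral control wells and 100% = median of positive control wells.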 Particulars: DENV2-infected cells, cytopathic effect rescue, at 9.99 µM, hits give high values. (In general: Cytopathic effects are the visible damage that an infection or toxin causes in cultured cells.)
As to `CN1C(=O)c2cc(NC(=O)C3CCCC3)ccc2OC[C@H]2O[C@@H](CC(=O)NCCc3ccncc3)CC[C@H]21`, the CPE inhibition is 5.23% (inactive).

Take `COc1cccc(C(=O)N2C[C@@H]3[C@H](c4ccccc42)[C@H](CO)N3Cc2ccccc2F)c1`: the CPE inhibition is 6.58% (inactive).

`O=C(C[C@H]1CC[C@H]2[C@@H](COC[C@@H](O)CN2Cc2ccccc2)O1)N[C@@H]1CCN(Cc2ccccc2)C1`: the CPE inhibition was 17.9% (inactive). Then `COc1ccc(-c2cn(CC[C@@H]3CC[C@@H](NC(=O)CCN4CCCCC4)[C@@H](CO)O3)nn2)cc1`, with -1.31% (inactive); and `COc1ccc(NC(=O)N(C)C[C@H]2Oc3c(NC(=O)Nc4cccc5ccccc45)cccc3C(=O)N([C@H](C)CO)C[C@@H]2C)cc1`, with 15.2% (inactive). As for `Cc1ccc(S(=O)(=O)N(C)C[C@H]2OCc3ccccc3-c3ccccc3C(=O)N([C@@H](C)CO)C[C@@H]2C)cc1`, the CPE inhibition was 0.795% (inactive).

Turning to `CC(C)NC(=O)N(C)C[C@@H]1Oc2c(NC(=O)c3cnccn3)cccc2C(=O)N([C@@H](C)CO)C[C@@H]1C`, the CPE inhibition is -11.9% (inactive).

Regarding `COCc1cn(CC[C@@H]2CC[C@@H](NC(=O)Cc3cccnc3)[C@@H](CO)O2)nn1`, the CPE inhibition was -4.68% (inactive).

Consider `O=C(C[C@H]1CC[C@H]2[C@@H](COC[C@@H](O)CN2Cc2nccs2)O1)NCc1ccccc1Cl`, for which the CPE inhibition is -3.47% (inactive). Then `CO[C@H]1CN(C)C(=O)c2ccc(NC(=O)C3CC3)cc2OC[C@H](C)N(Cc2ccncc2)C[C@@H]1C`, with -0.282% (inactive); and `C[C@@H]1CN([C@H](C)CO)C(=O)c2ccccc2-c2ccccc2CO[C@H]1CN(C)C(=O)CCC(F)(F)F`, with 1.69% (inactive). As to `C[C@@H]1CN([C@H](C)CO)C(=O)c2cccc(NS(=O)(=O)c3ccc(Cl)cc3)c2O[C@@H]1CN(C)C(=O)Nc1cccc2ccccc12`, the CPE inhibition is -5.49% (inactive).

Consider `COc1ccc(NC(=O)N(C)C[C@H]2OCCCC[C@H](C)Oc3ccc(NS(=O)(=O)c4ccc(Cl)cc4)cc3C(=O)N([C@@H](C)CO)C[C@H]2C)cc1`, for which the CPE inhibition was 12.8% (inactive). With `C[C@@H]1CN([C@H](C)CO)S(=O)(=O)c2ccc(-c3ccncc3)cc2O[C@@H]1CN(C)C(=O)CN(C)C`, the CPE inhibition was -2.24% (inactive). Then `CC=Cc1ccc2n(c1=O)C[C@H]1[C@H](CO)[C@@H](C(=O)N3CCCCC3)N(Cc3ccccn3)[C@@H]21` (mixture of isomers), with 14.3% (inactive).

With `CCS(=O)(=O)N1CC2(CN(C(=O)c3ccc(F)cc3)[C@H](CO)c3c2c2ccc(OC)cc2n3C)C1`, the CPE inhibition is 21.9% (active).

For the compound `CC(C)NC(=O)N(C)C[C@H]1Oc2c(NC(=O)C3CCCCC3)cccc2C(=O)N([C@@H](C)CO)C[C@H]1C`, the CPE inhibition was -3.61% (inactive). Then `C[C@@H]1CCCCO[C@@H](CN(C)C(=O)C2CCCCC2)[C@@H](C)CN([C@H](C)CO)C(=O)c2cc(NC(=O)c3ccccc3)ccc2O1`, with 17.1% (inactive); and `O=C(c1cnccn1)N1CC2(C1)[C@H](c1ccccc1)[C@H](CO)N2C(=O)c1ccccc1`, with -6.13% (inactive).

With `Cc1noc(C)c1NC(=O)Nc1ccc2c(c1)C(=O)N([C@@H](C)CO)C[C@H](C)[C@H](CN(C)Cc1ccc(-c3ccccc3)cc1)O2`, the CPE inhibition was -1.16% (inactive). The same measure for `CCCN1[C@H](C(=O)N2CCCCC2)[C@@H](CO)[C@@H]2Cn3c(ccc(-c4ccccc4F)c3=O)[C@@H]21`: 0.279% (inactive). Then `O=C(NCc1ccncc1)c1cccc(NS(=O)(=O)c2ccc(F)c(F)c2)c1`, with 41.4% (active); and `CN(C)CC(=O)N1[C@@H](CO)[C@H](c2ccccc2)C12CN(C(=O)c1cccc(F)c1)C2`, with 49.2% (active).

`COc1ccc(CNC(=O)C[C@H]2C[C@H](C(=O)N3CCOCC3)[C@@]3(CCC4CCCC4)c4[nH]c5ccc(Cl)cc5c4CCN3C2=O)cc1OC`: the CPE inhibition is 0.122% (inactive).

In the case of `CC(C)c1nc(CNC(=O)CC2C(=O)NCCN2Cc2cccc(F)c2F)cs1` (configuration not stated), the CPE inhibition was -4.34% (inactive).

As for `C[C@H](CO)N1C[C@H](C)[C@@H](CN(C)Cc2ccc(C(F)(F)F)cc2)Oc2c(NC(=O)NC3CCCCC3)cccc2C1=O`, the CPE inhibition is 37.7% (active). The same measure for `C[C@H]1CN([C@@H](C)CO)C(=O)c2c(c3ccccc3n2C)-c2ccccc2CO[C@H]1CN(C)Cc1ccc2c(c1)OCO2`: -9.95% (inactive).

Take `CCC(=O)N(C)C[C@@H]1Oc2cc(C#C[C@H](C)O)ccc2S(=O)(=O)N([C@H](C)CO)C[C@@H]1C`: the CPE inhibition was 8.89% (inactive). The same measure for `O=C(C[C@@H]1CC[C@H](NC(=O)Cc2ccccn2)[C@H](CO)O1)NCCc1ccncc1`: 1.65% (inactive). On to `CCCC#Cc1cnc2c(c1)C(=O)N([C@H](C)CO)C[C@@H](C)[C@@H](CN(C)C(=O)Nc1ccccc1F)O2`, for which the CPE inhibition is -4.21% (inactive).

As to `CNC[C@H]1Oc2cc(C#CC3CCCC3)ccc2S(=O)(=O)N([C@H](C)CO)C[C@@H]1C`, the CPE inhibition was 49.1% (active). Then `CN(C)CC(=O)N1CC2(C1)[C@H](c1ccccc1)[C@H](CO)N2C(=O)C1CC1`, with 24.3% (active); and `C[C@@H]1CN([C@H](C)CO)C(=O)c2cc(C#CC3CCCC3)cnc2O[C@@H]1CN(C)C(=O)C1CCC1`, with 0.319% (inactive).

Turning to `COc1ccc(S(=O)(=O)N(C)C[C@H]2Oc3c(NC(=O)CCCCCC(=O)Nc4ccccc4N)cccc3C(=O)N([C@H](C)CO)C[C@H]2C)cc1`, the CPE inhibition was -2.7% (inactive). Consider `CO[C@@H](CN(C)C(=O)c1cnccn1)[C@H](C)CN([C@H](C)CO)S(=O)(=O)c1ccc(C)cc1`, for which the CPE inhibition was -0.652% (inactive). Turning to `C[C@H]1CN([C@@H](C)CO)C(=O)c2cccc(NC(=O)Nc3ccc(C(F)(F)F)cc3)c2O[C@H]1CN(C)CC1CCCCC1`, the CPE inhibition is -8.84% (inactive). The same measure for `Cc1noc(C)c1NC(=O)N(C)C[C@@H]1Oc2ccc(NC(=O)Nc3cccc4ccccc34)cc2CC(=O)N([C@@H](C)CO)C[C@H]1C`: 3.02% (inactive); for `O=C(C[C@H]1CC[C@@H]2[C@H](COC[C@H](O)CN2Cc2ccccc2F)O1)NC1CCC1`: -4.44% (inactive). Regarding `O=C(C[C@@H]1C=C[C@H](NC(=O)CCN2CCCCC2)[C@H](CO)O1)NCc1ccc(Cl)c(Cl)c1`, the CPE inhibition was 0.258% (inactive). The same measure for `O=C(C[C@@H]1C=C[C@@H](NC(=O)Nc2cccc(F)c2)[C@H](CO)O1)NCC1CCCCC1`: 8.16% (inactive); for `Cc1cccc(C(=O)O)c1[N+](=O)[O-]`: 29.4% (active).

For `O=C(COc1ccccc1)Nc1ccc(N2CCN(C(=O)c3cccs3)CC2)cc1`, the CPE inhibition was 21.9% (active).
